Out of some 65,000 compounds screened, about 3,600 (5.5%) were called active. For the sample, actives were picked, then their nearest neighbours and some compounds at random. Unmarked numbers belong to inactive results.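 Rule for the calls: active = at 10 µM, mean starting fluorescence two-fold or more over control wells; inactive = the rest.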
assay: intrinsic fluorescence of library compounds, ex339/em460 – biochemical, MLSMR library, data from DPM-DC assay, artefact control, profiling panel (AID 709); settings: compound autofluorescence, ex339/em460 nm, NADH buffer; at 10 µM; hits give high values; 1 = no-compound wells, NADH background;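 note: signal is the first read of a kinetic run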

SMILES	fluorescence fold increase
CC(=O)c1ccc(NC(=O)N[C@@H](Cc2ccccc2)C(=O)O)cc1	1.09
CN(C)Cc1c(O)ccc2occ(C(O)c3ccccc3)c12 (stereo not given)	1.03
COc1ccc2nc(N3CCCC(O)C3)c(C#N)cc2c1 (stereo not given)	2.58 (active)
CC(C)Cn1c(CCC(=O)O)ccc1-c1cccs1	3.14 (active)
Cc1ccc2c(CSc3nncs3)cc(=O)oc2c1	1.02
CCOC(=O)c1sc(/N=C/Nc2nc(C)c(C(=O)OCC)s2)nc1C	4.03 (active)
COC(=O)c1sc(NC(=O)c2csc3c2CCCC3)nc1C	1.25
CCCC(=O)N(CCc1ccccc1)Cc1nc2ccccc2c(=O)[nH]1	1.13
COc1cc(CO)c(C2(CO)CCCC2)cc1OC	1.08
O=S(=O)(c1cccc(S(=O)(=O)N2CCC(n3nnc4ccccc43)CC2)c1)N1CCCCC1	1.05
CC(=O)N=c1ncn(CC(COC(C)=O)OC(C)=O)c2nc[nH]c12 (stereo not given)	1.07
O=C(COc1ccc2oc3c(c2c1)CCCC3)Nc1ccccn1	1.06
Cc1nn2c3ccccc3nc2n(C)c1=O	0.93
COc1ccccc1N1CCN(C(=O)c2cn(-c3ccccc3)nc2-c2cccnc2)CC1	1.12
Clc1ccc(Cc2nnc(-c3cccs3)o2)cc1	1.11
CCc1ccc2oc(-c3ccc(N)cc3)nc2c1	2.12 (active)
COc1ccc(-n2nnc3c(=O)n(CC(=O)N4CCC(Cc5ccccc5)CC4)cnc32)cc1	1.08
CC1(C)CC(=O)C=C(NCCCN2CCCC2=O)C1	1.11
COCCCn1c2nc3ccccc3nc2c2c(=O)n(Cc3ccc(Cl)cc3)c(C)nc21	3.88 (active)
O=c1oc2c(CN3CCCCC3)c(O)ccc2c2c1CCCCC2	2.34 (active)
COCCNC(=S)c1ccc(OC)cc1	1.02
Cc1nc2c(c(=O)n1Cc1ccco1)c1nc3ccccc3nc1n2Cc1ccccc1	2.65 (active)

SMILES	fluorescence fold increase
O=C(c1ccccc1-c1ccccc1)N1CCOCC1	0.82
c1ccc(-n2ncc3c2ncn2c(CSc4nc5ccccc5s4)nnc32)cc1	1.81
C=CCn1c(=S)[nH]c2nc3c(cc2c1=O)COC(C)(C)C3	1.03
O=C(CSc1nc(-c2ccco2)cc(C(F)(F)F)n1)N1CCc2ccccc2C1	1.1
CC12CN3CC(C)(CN(C1)C3c1ccc(Cl)cc1Cl)C2=O (stereo not given)	1.04
COc1cc2[nH]c(=O)n(CCC(=O)NC3CCN(Cc4ccccc4)CC3)c(=O)c2cc1OC	1.46
N#Cc1nc(COc2ccc(-c3ccccc3)cc2)oc1NCc1cccnc1	1.07
CCCC(=O)NC(C)C(c1cccs1)N1CCN(c2ccccc2)CC1 (stereo not given)	0.99
CCCCOc1ccc(Cl)cc1CSc1nncn1N	1.07
OCc1n[nH]c(CO)n1	1.04
Cc1nnc(SCC(=O)NCc2ccccc2)s1	1.06
CN(C)c1nc2n(c(=O)n1)CCO2	1.07
COc1ccc(-c2c3c(=O)n(C)c(=O)n(C)c3cn2NC(C)=O)cc1	2.81 (active)
O=C(NCc1cccs1)c1ccc2c(c1)ncn2C1CCCC1	1.03
Cc1ccc(S(=O)(=O)NCCN2CCOCC2)cc1C	1.15
O=C1C2(c3ccccc3)CN(CCCO)CC1(c1ccccc1)CN(CCCO)C2	1
CC1(C)Oc2ccc3ccc(=O)oc3c2/C(=C/NCCO)C1=O	1.05
Cc1ccc2c(c1)c1ncn(CCC3=CCCCC3)c(=O)c1n2C	2.08 (active)
COC(=O)Cc1csc(Nc2c(C)n(C)n(-c3ccccc3)c2=O)n1	1.09
CC(C)Oc1ccc(C(=O)Nc2cc(=O)n(C)c(=O)n2C)cc1	1.01
Fc1ccc2[nH]c3c(N4CCSCC4)ncnc3c2c1	1.68
Fc1ccc(-c2ccc(-c3nn4c(-c5ccco5)nnc4s3)o2)cc1	1.49

SMILES	fluorescence fold increase
O=C(OC1CCOC1=O)c1ccc(-c2nc3ccccc3s2)s1 (stereo not given)	5 (active)
CSc1nc(C)nc2c1c(=O)n(C)c(=O)n2C	1.11
CN(C)CCCn1c(N)c(C#N)c2nc(C#N)c(C#N)nc21	3.35 (active)
Cc1ccc2c(c1)N(C(=O)CCC(=O)N1CCc3ccccc3C1)CCO2	1.17
O=C(NCc1cn2ccsc2n1)Nc1ccc(Cl)cc1	1.11
CCN1CCN(Cc2c(O)ccc3c(=O)c(-c4ccc(OC)c(OC)c4)c(C(F)(F)F)oc23)CC1	1.18
CCCOc1ccc(-c2nc(N)n[nH]2)cc1	1.14
CCOc1ccc(Nc2oc(Cc3ccccc3)nc2C#N)cc1	1.13
Cc1ccc(S(=O)(=O)c2nc(NCCCn3ccnc3)sc2Cl)cc1	1.12
Cc1ccccc1CSc1nnc(-c2ccccn2)n1N	1.08
COc1ccc(N2CCN(C(=O)CSc3ncnc4c3cnn4-c3ccc(OC)cc3)CC2)cc1	1.23
CCOC(=O)c1cc2ccccc2nc1C	1.08
O=c1[nH]c(-c2ccccc2)c(-c2ccccc2)[nH]1	3.71 (active)
C=CCSc1nc2ccccc2[nH]1	1.11
CCOC(=O)C1CCN(C(=O)c2oc3ccc(S(=O)(=O)N4CCCCCC4)cc3c2C)CC1	1.08
CCOc1cccc(=O)c2c(C)n(CC3CCCO3)c(C)c12 (stereo not given)	1.05
COCCNC(=O)c1snc2ccc(Cl)cc12	1.2
Fc1c(F)c(C(F)(F)F)c(F)c(F)c1N1CCN(c2ccc3nnc(C(F)(F)F)n3n2)CC1	1.93
O=C(NCc1ccco1)c1cnn2c(C(F)(F)F)cc(-c3ccco3)nc12	1.6
CC(C)n1c(C(O)c2ccccc2)nc2ccccc21 (stereo not given)	1.13
Cc1ccc(C(=O)CS(C)(=O)=O)cc1	1.35
